Results published in PubChem BioAssay AID743354 (Broad Institute, 2014).
Measured potencies and affinities stand elsewhere. Active and inactive are the calls of the source.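 How the source made its calls: active means cytotoxic signal drop with a fitted half-maximal concentration at most twice the top valid tested dose; inconclusive means flat fit with moderate signal loss, or poor fit quality; inactive means opposite effect, flat response, or potency beyond limit.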

experiment: viability loss in HEK293 cells – cell-based, luminescence, dry powder, set 12, cytotoxicity control, dose response (AID 743354); conditions: HEK293T viability, CellTiter-Glo ATP luminescence, 72 h; series mostly up to 26 µM

SMILES	outcome
CNS(=O)(=O)c1ccc(N2CCN(C(=O)c3ccc4c(c3)OCO4)CC2)cc1	inactive
COc1ccccc1NC(=O)N1CC[C@@H]2[C@@H](CO)N(C)c3ccc(-c4ccc(F)cc4)cc3[C@@H]21	inactive
CN1c2ccc(-c3cccc(F)c3)cc2[C@@H]2[C@@H](CCN2C(=O)c2ccc3c(c2)OCO3)[C@@H]1CO	inactive
CC(=O)c1ccc(N2CC3(CN(C(=O)c4ccc5c(c4)OCO5)C3)C2)cc1	inactive
CN1c2ccc(-c3cccc(F)c3)cc2[C@H]2[C@H](CCN2C(=O)CCCCCCC(=O)O)[C@H]1CO	inactive
CC(=O)c1ccc(N2CCN(C(=O)c3ccc4c(c3)OCO4)CC2)cc1	inactive
COc1ccc(NC(=O)N2CC[C@@H]3[C@@H](CO)N(C)c4ccc(-c5ccc(F)cc5)cc4[C@@H]32)cc1	inactive
CN1c2ccc(-c3cccc(F)c3)cc2[C@H]2[C@H](CCN2C(=O)Nc2ccccc2F)[C@H]1CO	inactive
CN1c2ccc(-c3cccc(F)c3)cc2[C@@H]2[C@@H](CCN2C(=O)c2ccc3c(c2)OCO3)[C@H]1CO	inactive
CC(C)NC(=O)N1CC[C@@H]2[C@@H](CO)N(C)c3ccc(-c4ccc(F)cc4)cc3[C@@H]21	inactive
COc1ccccc1C(=O)N1CCN(c2ccc(C(C)=O)cc2)CC1	inactive
COCC(=O)N1CC[C@@H]2[C@@H](CO)N(C)c3ccc(-c4cccc(F)c4)cc3[C@@H]21	inactive
CN1c2ccc(-c3ccc(F)cc3)cc2[C@H]2[C@H](CCN2C(=O)Cc2cccnc2)[C@H]1CO	inactive
COc1ccc(NC(=O)N2CC[C@@H]3[C@@H](CO)N(C)c4ccc(-c5cccc(F)c5)cc4[C@@H]32)cc1	inactive
CN1c2ccc(-c3cccc(F)c3)cc2[C@H]2[C@H](CCN2C(=O)Cc2ccccc2)[C@H]1CO	inactive
CCCNC(=O)N1CC[C@@H]2[C@@H](CO)N(C)c3ccc(-c4ccc(F)cc4)cc3[C@@H]21	inactive
CN1c2ccc(-c3ccc(F)cc3)cc2[C@H]2[C@H](CCN2C(=O)Cc2ccccn2)[C@H]1CO	inactive
CC(=O)c1ccc(NCCNC(=O)c2ccc3c(c2)OCO3)cc1	inactive
COC(=O)c1ccc(N2CCN(C(=O)c3ccc4c(c3)OCO4)CC2)cc1	inactive
